Only some compounds are listed: those with a hit (about 1.3% of all), similar ones and a draw of the others.
Fam108B counter: counter-screen for RBBP9 inhibitors: inhibitors of mouse Fam108B; inhibition, % at 9.51 µM; recombinant Fam108B, FP-Rh probe fluorescence polarization; 0.33% of 300,000 active;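 active means inhibition above the screen mean inhibition plus 3 SD, computed separately per campaign, cut at about 18% in these data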;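 further: inhibitors lower polarization as less probe binds the enzyme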
LYPLA2 counter: LYPLA2 (human) inhibition in PME1 counter-screen; 0.38% of 320,000 active; inhibition, % at 5.9 µM; recombinant LYPLA2, FP-Rh probe fluorescence polarization; O95372;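 active means inhibition above the screen-wide mean plus 3 SD, limit set per campaign, cut at about 26% in these data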;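 further: 0% = LYPLA2 with DMSO and 100% = wells lacking LYPLA2 enzyme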
LYPLA1 inh: blocks human lysophospholipase 1, a PME1 counter-screen; O75608; recombinant LYPLA1, FP-Rh probe fluorescence polarization; inhibition, % at 5.9 µM; 0.16% of 320,000 active; AID 2174;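 active means inhibition above the mean of all tested compounds plus 3 SD, set per campaign, cut at about 14% in these data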;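 further: inhibitors block serine hydrolase probe labeling of LYPLA1 so polarization falls; 0% = enzyme with DMSO and 100% = wells lacking LYPLA1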
PME-1 inh: PME-1 (human) inhibition | Q9Y570 | recombinant PME-1, FP-Rh probe fluorescence polarization | inhibition, % at 5.9 µM | 0.53% of 320,000 active | AID 2130;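 active means inhibition above the campaign mean of all compounds plus 3 SD, cut at about 26% in these data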;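 further: competitive labeling of PME-1 active site by serine hydrolase directed probe; 0% = PME-1 with DMSO and 100% = wells lacking PME-1 enzyme; inhibitors block probe labeling so polarization falls and inhibition rises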
PREPL inh: inhibitors of human prolyl oligopeptidase-like enzyme PREPL; inhibition, % at 5.96 µM; recombinant PREPL, fluorescence polarization activity-based probe; 0.68% of 320,000 active; in the data active means inhibition above about 43%;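 further: 0% = enzyme with DMSO and 100% = wells lacking enzyme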
Target sequence (Q4J6C6 whole entry, looked up): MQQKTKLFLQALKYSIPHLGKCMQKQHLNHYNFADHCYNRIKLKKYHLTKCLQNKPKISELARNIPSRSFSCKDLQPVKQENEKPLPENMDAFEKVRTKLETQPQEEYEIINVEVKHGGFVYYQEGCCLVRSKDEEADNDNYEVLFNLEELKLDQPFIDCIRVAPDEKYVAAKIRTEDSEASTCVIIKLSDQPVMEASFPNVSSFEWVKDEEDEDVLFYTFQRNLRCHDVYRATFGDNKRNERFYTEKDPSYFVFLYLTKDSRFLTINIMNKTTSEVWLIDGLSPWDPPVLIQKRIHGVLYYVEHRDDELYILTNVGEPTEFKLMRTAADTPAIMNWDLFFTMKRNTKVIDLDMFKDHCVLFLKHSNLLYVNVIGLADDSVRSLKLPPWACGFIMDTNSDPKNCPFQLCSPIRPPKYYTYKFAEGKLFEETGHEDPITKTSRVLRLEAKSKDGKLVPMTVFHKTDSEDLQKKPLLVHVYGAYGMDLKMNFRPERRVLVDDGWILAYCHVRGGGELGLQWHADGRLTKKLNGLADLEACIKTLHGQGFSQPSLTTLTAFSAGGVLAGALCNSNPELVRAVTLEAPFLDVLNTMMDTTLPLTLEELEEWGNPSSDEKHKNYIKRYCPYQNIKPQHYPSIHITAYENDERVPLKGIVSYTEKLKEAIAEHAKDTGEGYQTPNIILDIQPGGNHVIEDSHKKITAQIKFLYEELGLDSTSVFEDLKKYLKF
LYPLA2 confirm: counter-screen for PME1 inhibitors: confirmation of human LYPLA2 inhibitors. AID 2232. inhibition, % at 5.9 µM. 72% of 1,100 active. shares compounds with LYPLA2 counter. recombinant LYPLA2, FP-Rh probe fluorescence polarization;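 active means mean inhibition across replicates above the hit cutoff set in the primary screen, cut at about 26% in these data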;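 further: blocked labeling of the enzyme by serine hydrolase FP-Rh probe lowers polarization; 0% = enzyme with DMSO and 100% = wells lacking LYPLA2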
LYPLA2 gel ABPP: blocks human acyl-protein thioesterase 2 in gel ABPP; rhLYPLA2 in mouse brain proteome, gel ABPP FP-Rh; inhibition, % at 20 µM; shares compounds with LYPLA2 counter; 30% of 150 active;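 active means inhibition of LYPLA2 enzyme probe labeling above about 50%, limit read from the data; inactive means inhibition below that limit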;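 further: loss of FP-Rh probe labeling of the LYPLA2 gel band measured as band density; 0% = DMSO only control band and 100% = blank gel background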
* marks the source's active call; other numbers are inactive results; . = no result given.

SMILES	Fam108B counter	LYPLA2 counter	LYPLA1 inh	PME-1 inh	PREPL inh	LYPLA2 confirm	others
Cc1cc(C(=O)OCC(=O)c2cccs2)c2ccccc2n1	-3	31*	-2	2	7	43*
Cc1c(Br)c([N+](=O)[O-])nn1CC(=O)N1CCN(C23CC4CC(CC(C4)C2)C3)CC1	0	27*	6	2	20	-1
CCC(CO)Oc1cc(NCc2ccc(C)cc2)c2ncn(C(C)C)c2c1 (centres undefined)	.	.	.	.	40	.
CC(=O)N1CCN(C(=O)c2ccc3c(c2)S(=O)(=O)c2ccccc2C3=O)CC1	10	32*	3	-3	29	32*
O=S(=O)(c1ccc(SCc2ccc(Cl)cc2)nc1)N1CCCC1	.	0	-2	0	15	.
COc1ccc(C)cc1NC(=O)C1CCN(C(=O)c2ccc(C(C)(C)C)cc2)CC1	-2	41*	10	2	2	44*
COCCNC(=O)CN1C(=O)/C(=C/c2ccccc2)Oc2ccc(C(C)(C)C)cc21	1	-6	-10	3	12	.
O=C(COc1ccc2ccccc2c1)NCC(=O)N/N=C/c1ccco1	-1	30*	0	-3	17	-4
COc1ccc(NC(=S)NCCCCCC(=O)C[N+](=O)[O-])cc1	-2	-5	-3	-10	11	.
COc1ccccc1NC(=O)NCCN1CCN(c2cccc(Cl)c2)CC1	-4	43*	6	5	-9	32*
CCOc1cc(C=C(C#N)C#N)ccc1Oc1ccc([N+](=O)[O-])cn1	1	7	-4	-2	-13	.
CCc1ccc(C(=O)COC(=O)c2cc([N+](=O)[O-])ccc2NCCO)cc1	-1	27*	-3	7	14	20
O=C(C1CCN(S(=O)(=O)c2cccnc2)CC1)N1CCN(c2ccc(Cl)cc2)CC1	1	38*	3	5	6	42*
O=C(NCCc1ccccc1Cl)C1CC(=O)N(C2CCCCC2)C1 (centres undefined)	-1	6	3	-1	-7	.
CCOC(=O)c1ccccc1-n1c(C)cc(C2N=C(N)Nc3nc4ccccc4n32)c1C (centres undefined)	5	71*	9	-143	-9	77*
COc1ccc(N2CCN(C(=O)c3cc4c(s3)-c3ccccc3S(=O)(=O)C4)CC2)cc1	1	89*	1	2	37	97*	LYPLA2 gel ABPP=100*
CC1CN(S(=O)(=O)c2cc(C(=O)N(C)Cc3cccs3)ccc2Cl)CC(C)O1 (centres undefined)	.	.	.	.	16	.
CC(C)CC(=O)Nc1ccc(C(=O)Cn2nc(C(=O)O)c3ccccc3c2=O)cc1	-14	44*	0	-10	1	39*
Cc1cccc(-n2c3nc(=O)[nH]c(=O)c-3cc3c(C)nn(-c4ccccc4)c32)c1C	-2	-9	-2	-7	0	.
COc1ccc(/C=N/n2cnnc2)cc1COc1ccccn1	4	1	0	0	3	.
COC(=O)c1cccc(NC(=O)COc2cccc([N+](=O)[O-])c2)c1	-1	7	4	2	0	.
Cc1cccc(C(=O)O/N=C(/c2ccccc2)c2ccncc2)c1	5	2	3	5	-6	.
O=c1c(O)c(-c2ccccc2)oc2cc(O)cc(O)c12	.	.	.	.	-10	.
CN(Cc1nc(-c2ccc(Cl)cc2)no1)C(=O)c1ccc2c(c1)OCO2	1	34*	13	4	7	34*
O=[N+]([O-])c1cnc(Nc2ccc(Cl)cn2)c([N+](=O)[O-])c1	3	29*	2	4	22	32*
COc1ccc(C(=O)NC(=S)Nc2cccnc2)cc1[N+](=O)[O-]	5	28*	8	5	-5	28*
S=C(NCCCN1CCOCC1)Nc1ccc(Cl)cc1	4	27*	1	-1	9	-5
Cc1ccc(S(=O)(=O)NCC2CCC(C(=O)N3CCN(C)CC3)CC2)cc1 (centres undefined)	6	-2	-2	7	3	.

Compound activity: PubChem, The Scripps Research Institute Molecular Screening Center
